Records with an inconclusive call do not appear. The source made the active and inactive calls. Calls follow the shape of the dose curve; as a rule, active = well fitted activation curve with a large enough effect; inconclusive = small, poorly fitted or top-dose-only effect; inactive = flat fitted curve, though single readings scatter.
assay: qHTS for Inhibitors of Cell Surface uPA Generation: Confirmatory Assay for Cherry-picked Compounds; conditions: cell surface uPA activity generation, qHTS confirmation; series mostly up to 115 µM
Outline: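 RAW 264.7 cells at 4000/well, incubated overnight, then treated with compounds. After 24 h at 37 C, viability was read by ATPlite luminescence. An increase in signal indicates blocked uPA-dependent LF entry.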

Potency, inactive:
O=C(Cc1n[nH]c(=O)c2ccccc12)Nc1cccc(S(=O)(=O)N2CCCCCC2)c1
CN(c1ccccc1)S(=O)(=O)c1ccc(C(=O)Nc2nnc(C3CC3)o2)cc1
CCOC(=O)C1CCCN(CC(=O)Nc2ccc(C(=O)Nc3ccccc3OC)cc2)C1 (centres undefined)
CC(=O)c1ccc(N2CCN(C(=S)NCc3ccco3)CC2)cc1
CCOC(=O)Cn1c(=O)cc(C)c2cccc(C)c21
O=C(NCC1CCCO1)c1c(O)c2cccc3c2n(c1=O)CCC3 (centres undefined)
Fc1ccc(CNc2ccccn2)cc1
CCOC(=O)N1CCN(C(=O)c2ccc3c(c2)sc2nc(-c4ccc(OC)cc4)cn23)CC1
O=C(COC(=O)c1cc([N+](=O)[O-])ccc1NCCO)NCc1cccs1
Cc1ccc(S(=O)(=O)N2CCOCC2)cc1NC(=O)CSc1nc(N)cc(N)n1
CNC(=S)N1C2CCCC1CC(NC(=O)c1ccc(F)cc1)C2 (centres undefined)
CC(=O)c1ccc(NC(=O)Nc2ccc(Br)cc2C)cc1
CN(C)S(=O)(=O)c1cccc(C(=O)OCC(=O)NCc2ccc3c(c2)OCO3)c1
COc1cc(NS(=O)(=O)c2ccc(NC(=S)NC(=O)COc3ccccc3OC)cc2)nc(OC)n1
CC(C)(C)NC(=O)C(c1cccs1)N(C(=O)c1csnn1)c1ccccc1F (centres undefined)
Cc1cc(=O)n2nc(N3CCCC(C(=O)NCc4ccc(Cl)cc4)C3)sc2n1 (centres undefined)
Cc1cc2c(cc1S(=O)(=O)Nc1ccc(F)cc1)n(C)c(=O)c(=O)n2C
NC(=O)c1ccc(NC(=O)CN2CCN(S(=O)(=O)c3ccc4ccccc4c3)CC2)cc1
CC(C)c1ccc(SCc2noc(C(=O)NCC3CCCO3)c2C(=O)O)cc1 (centres undefined)
C=CCOC(=O)C1=C[C@@H](c2coc3ccccc3c2=O)C[C@@H](OCc2ccc(CO)cc2)O1
CCOC(=O)c1c(NC(=S)NC)sc2c1CCCC2
CC(=O)Oc1ccc(OC(C)=O)c(SCCCCCCl)c1
Cc1ccc(NC(=O)CS(=O)Cc2nc(-c3ccc(C)cc3)oc2C)cc1 (centres undefined)
CCCc1nn2c(=O)cc(CSCC(=O)Nc3ccccc3)nc2s1
O=S(=O)(NCCc1ccccc1F)c1cccc(S(=O)(=O)N2CCOCC2)c1
COc1ccc(C(=O)N2CCN(c3ccc(C(C)=O)cc3)CC2)cc1S(=O)(=O)N1CCCC1
O=C(Nc1ccc(N2CCOCC2)cc1)c1ccc(Cl)c(S(=O)(=O)N2CCCC2)c1
O=C(Nn1cnnc1)c1ccc(Cl)c(Cl)c1
COc1ccccc1C(=O)NCCC(=O)NCC(c1ccc(F)cc1)N1CCOCC1 (centres undefined)
COc1ccc(CCNC(=O)COC(=O)CNS(=O)(=O)c2ccc(SC)c([N+](=O)[O-])c2)cc1
O=C1CCCC/C1=C\Nc1ccc(S(=O)(=O)Nc2cnc3ccccc3n2)cc1
Cc1ccc2c(c1)N(CC(=O)NCCCc1ccccc1)C(=O)c1cccnc1O2
Cc1ccc(-c2cc(C(=O)NCC3CCCO3)no2)cc1 (centres undefined)
OC(COc1ccc(Br)cc1)CN1CCN(c2ccccc2)CC1 (centres undefined)
CC1=C(C(=O)OCc2ccccc2)C(c2cccc([N+](=O)[O-])c2)NC(=O)N1 (centres undefined)
Cc1noc(C)c1COc1ccc(C(=O)O)cc1
O=[N+]([O-])c1ccccc1C=NNC(=S)NN=Cc1ccccc1[N+](=O)[O-]
O=C(C[C@H]1C[C@H](C(=O)N2CCOCC2)[C@@]2(CCC3CCCC3)c3[nH]c4cc(-c5ccco5)ccc4c3CCN2C1=O)NCc1cccc(C(F)(F)F)c1
CC1(C)CC(CCC(=O)NC(=S)Nc2ccccc2Cl)C(=O)O1 (centres undefined)

From PubChem BioAssay AID720519 (National Center for Advancing Translational Sciences (NCATS), 2013)
